# Results reported in the supplement of paper PMC4022240.
# ± gives the standard deviation.
# T1: HaloTag-ATRX ADD domain (163-292)
# T1 chain: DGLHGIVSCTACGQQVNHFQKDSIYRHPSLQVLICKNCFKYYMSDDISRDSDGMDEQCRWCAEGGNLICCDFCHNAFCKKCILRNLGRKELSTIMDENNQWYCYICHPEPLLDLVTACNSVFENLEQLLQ
# Experiments:
# Experiment in all cases: peptide microarray binding signal (635 nm), min-max normalized on array (fraction of array maximum); higher = stronger binding
# Details in all cases: peptide region: H3 20-32
# [1] = molecular target: T1, HaloTag-ATRX ADD domain (163-292)
# In short: (§1)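 Two probe formats were used for 1 h at 4°C: biotin-labelled HaloTag reader fusions (10 nM to 1 μM) with streptavidin-Alexa Fluor 647, and rabbit histone antibodies (1:10,000 to 1:2,000) with anti-rabbit Alexa 647. Both were applied to nitrocellulose arrays of histone 13-mer peptide–cellulose conjugates printed in triplicate with a Cy3 tracer and blocked overnight at 4°C. Signal was read at 635 nm and misprints at 532 nm on an Axon GenePix 4000B. Binding signal is expressed as the triplicate-spot mean intensity, min-max scaled for each library.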
# [2] = molecular target: HaloTag-ING2 PHD (mouse Ing2 200-280)
# In short: as §1
# [3] = molecular target: anti-H3K4me3 antibody ab8580
# In short: as §1
# [4] = molecular target: anti-H3K9me3 antibody ab8898
# In short: as §1
# [5] = peptide modifications: H3R26cit H3K27me3, binder concentration: 1:2,000 dilution
# [6] = peptide modifications: H3R26cit H3K27me3, binder concentration: 1:10,000 dilution
# [7] = peptide modifications: H3R26me1 H3K27me1, binder concentration: 1:2,000 dilution
# [8] = peptide modifications: H3R26me1 H3K27me1, binder concentration: 1:10,000 dilution
# [9] = peptide modifications: H3R26me1, binder concentration: 1:2,000 dilution
# [10] = peptide modifications: H3R26me1, binder concentration: 1:10,000 dilution
# [11] = peptide modifications: H3R26me1 H3K27ac, binder concentration: 1:2,000 dilution
# [12] = peptide modifications: H3R26me1 H3K27ac, binder concentration: 1:10,000 dilution
# [13] = peptide modifications: H3R26me1 H3K27me3, binder concentration: 1:2,000 dilution
# [14] = peptide modifications: H3R26me1 H3K27me3, binder concentration: 1:10,000 dilution
# [15] = peptide modifications: H3R26me1 H3K27me2, binder concentration: 1:2,000 dilution
# [16] = peptide modifications: H3R26me1 H3K27me2, binder concentration: 1:10,000 dilution
# [17] = peptide modifications: H3R26cit, binder concentration: 1:2,000 dilution
# [18] = peptide modifications: H3R26cit, binder concentration: 1:10,000 dilution
# [19] = peptide modifications: H3R26cit H3K27me2, binder concentration: 1:2,000 dilution
# [20] = peptide modifications: H3R26cit H3K27me2, binder concentration: 1:10,000 dilution
# [21] = peptide modifications: H3R26me2a H3K27ac, binder concentration: 1:2,000 dilution
# [22] = peptide modifications: H3R26me2a H3K27ac, binder concentration: 1:10,000 dilution
# [23] = peptide modifications: H3R26me2a H3K27me1, binder concentration: 1:2,000 dilution
# [24] = peptide modifications: H3R26me2a H3K27me1, binder concentration: 1:10,000 dilution
binder,measurement,setting,value
LATKAARKSAPAT [H3 20-32 L A T K A A Rcit Kme3 S A P A T],peptide microarray binding signal,"[1]; peptide modifications: H3R26cit H3K27me3, binder concentration: 50 nM",0.00564 ± 0.00031
same,peptide microarray binding signal,"[1]; peptide modifications: H3R26cit H3K27me3, binder concentration: 500 nM",0.00676 ± 0.00027
same,peptide microarray binding signal,"[2]; peptide modifications: H3R26cit H3K27me3, binder concentration: 10 nM",0.0135 ± 0.00085
same,peptide microarray binding signal,"[2]; peptide modifications: H3R26cit H3K27me3, binder concentration: 100 nM",0.0188 ± 0.00063
same,peptide microarray binding signal,[3]; [5],0.0286 ± 0.0025
same,peptide microarray binding signal,[3]; [6],0.0204 ± 0.00089
same,peptide microarray binding signal,[4]; [5],0.0791 ± 0.0015
same,peptide microarray binding signal,[4]; [6],0.05 ± 0.006
LATKAARKSAPAT [H3 20-32 L A T K A A Rme Kme S A P A T],peptide microarray binding signal,"[1]; peptide modifications: H3R26me1 H3K27me1, binder concentration: 50 nM",0.00489 ± 4.8e-05
same,peptide microarray binding signal,"[1]; peptide modifications: H3R26me1 H3K27me1, binder concentration: 500 nM",0.00657 ± 0.0021
same,peptide microarray binding signal,"[2]; peptide modifications: H3R26me1 H3K27me1, binder concentration: 10 nM",0.00794
same,peptide microarray binding signal,"[2]; peptide modifications: H3R26me1 H3K27me1, binder concentration: 100 nM",0.0109 ± 0.00039
same,peptide microarray binding signal,[3]; [7],0.00355 ± 0.00035
same,peptide microarray binding signal,[3]; [8],0.00474 ± 0.00018
same,peptide microarray binding signal,[4]; [7],0.0024 ± 8.4e-05
same,peptide microarray binding signal,[4]; [8],0.001557 ± 1.5e-05
LATKAARKSAPAT [H3 20-32 L A T K A A Rme K S A P A T],peptide microarray binding signal,"[1]; peptide modifications: H3R26me1, binder concentration: 50 nM",0.00408 ± 8.9e-05
same,peptide microarray binding signal,"[1]; peptide modifications: H3R26me1, binder concentration: 500 nM",0.006381 ± 3.8e-05
same,peptide microarray binding signal,"[2]; peptide modifications: H3R26me1, binder concentration: 10 nM",0.00824 ± 0.00019
same,peptide microarray binding signal,"[2]; peptide modifications: H3R26me1, binder concentration: 100 nM",0.0116 ± 0.00028
same,peptide microarray binding signal,[3]; [9],0.00342 ± 0.0002
same,peptide microarray binding signal,[3]; [10],0.00325 ± 0.00018
same,peptide microarray binding signal,[4]; [9],0.00187 ± 4.7e-05
same,peptide microarray binding signal,[4]; [10],0.00161 ± 3.1e-05
LATKAARKSAPAT [H3 20-32 L A T K A A Rme Kac S A P A T],peptide microarray binding signal,"[1]; peptide modifications: H3R26me1 H3K27ac, binder concentration: 50 nM",0.00429 ± 0.00036
same,peptide microarray binding signal,"[1]; peptide modifications: H3R26me1 H3K27ac, binder concentration: 500 nM",0.0144 ± 0.0011
same,peptide microarray binding signal,"[2]; peptide modifications: H3R26me1 H3K27ac, binder concentration: 10 nM",0.0271 ± 0.0026
same,peptide microarray binding signal,"[2]; peptide modifications: H3R26me1 H3K27ac, binder concentration: 100 nM",0.0327 ± 0.0033
same,peptide microarray binding signal,[3]; [11],0.00627 ± 0.0032
same,peptide microarray binding signal,[3]; [12],0.00987 ± 0.00026
same,peptide microarray binding signal,[4]; [11],0.0058 ± 0.00049
same,peptide microarray binding signal,[4]; [12],0.00306 ± 0.00012
LATKAARKSAPAT [H3 20-32 L A T K A A Rme Kme3 S A P A T],peptide microarray binding signal,"[1]; peptide modifications: H3R26me1 H3K27me3, binder concentration: 50 nM",0.00668 ± 0.00028
same,peptide microarray binding signal,"[1]; peptide modifications: H3R26me1 H3K27me3, binder concentration: 500 nM",0.019 ± 0.0018
same,peptide microarray binding signal,"[2]; peptide modifications: H3R26me1 H3K27me3, binder concentration: 10 nM",0.0343 ± 0.0033
same,peptide microarray binding signal,"[2]; peptide modifications: H3R26me1 H3K27me3, binder concentration: 100 nM",0.0417 ± 0.0052
same,peptide microarray binding signal,[3]; [13],0.0743 ± 0.016
same,peptide microarray binding signal,[3]; [14],0.0599 ± 0.0085
same,peptide microarray binding signal,[4]; [13],0.162 ± 0.016
same,peptide microarray binding signal,[4]; [14],0.0985 ± 0.023
LATKAARKSAPAT [H3 20-32 L A T K A A Rme Kme2 S A P A T],peptide microarray binding signal,"[1]; peptide modifications: H3R26me1 H3K27me2, binder concentration: 50 nM",0.00392 ± 0.00013
same,peptide microarray binding signal,"[1]; peptide modifications: H3R26me1 H3K27me2, binder concentration: 500 nM",0.002619 ± 2.1e-05
same,peptide microarray binding signal,"[2]; peptide modifications: H3R26me1 H3K27me2, binder concentration: 10 nM",0.00483 ± 0.00013
same,peptide microarray binding signal,"[2]; peptide modifications: H3R26me1 H3K27me2, binder concentration: 100 nM",0.00517 ± 7.1e-05
same,peptide microarray binding signal,[3]; [15],0.00176
same,peptide microarray binding signal,[3]; [16],0.00194
same,peptide microarray binding signal,[4]; [15],0.00106 ± 2.2e-05
same,peptide microarray binding signal,[4]; [16],0.001211 ± 1.2e-05
LATKAARKSAPAT [H3 20-32 L A T K A A Rcit K S A P A T],peptide microarray binding signal,"[1]; peptide modifications: H3R26cit, binder concentration: 50 nM",0.00411 ± 8.3e-05
same,peptide microarray binding signal,"[1]; peptide modifications: H3R26cit, binder concentration: 500 nM",0.00633 ± 0.00025
same,peptide microarray binding signal,"[2]; peptide modifications: H3R26cit, binder concentration: 10 nM",0.00824 ± 0.00018
same,peptide microarray binding signal,"[2]; peptide modifications: H3R26cit, binder concentration: 100 nM",0.0125 ± 0.00034
same,peptide microarray binding signal,[3]; [17],0.00296 ± 0.00035
same,peptide microarray binding signal,[3]; [18],0.00285 ± 6.5e-05
same,peptide microarray binding signal,[4]; [17],0.00168 ± 3.3e-05
same,peptide microarray binding signal,[4]; [18],0.00138 ± 1.4e-05
LATKAARKSAPAT [H3 20-32 L A T K A A Rcit Kme2 S A P A T],peptide microarray binding signal,"[1]; peptide modifications: H3R26cit H3K27me2, binder concentration: 50 nM",0.00414 ± 5.8e-05
same,peptide microarray binding signal,"[1]; peptide modifications: H3R26cit H3K27me2, binder concentration: 500 nM",0.00333 ± 0.00011
same,peptide microarray binding signal,"[2]; peptide modifications: H3R26cit H3K27me2, binder concentration: 10 nM",0.00692 ± 0.00014
same,peptide microarray binding signal,"[2]; peptide modifications: H3R26cit H3K27me2, binder concentration: 100 nM",0.00843 ± 0.00034
same,peptide microarray binding signal,[3]; [19],0.00262 ± 0.00016
same,peptide microarray binding signal,[3]; [20],0.00314 ± 4.6e-05
same,peptide microarray binding signal,[4]; [19],0.00196 ± 6.8e-05
same,peptide microarray binding signal,[4]; [20],0.00167 ± 4.8e-05
LATKAARKSAPAT [H3 20-32 L A T K A A Rme2a Kac S A P A T],peptide microarray binding signal,"[1]; peptide modifications: H3R26me2a H3K27ac, binder concentration: 50 nM",0.00467 ± 0.00027
same,peptide microarray binding signal,"[1]; peptide modifications: H3R26me2a H3K27ac, binder concentration: 500 nM",0.0126 ± 0.0011
same,peptide microarray binding signal,"[2]; peptide modifications: H3R26me2a H3K27ac, binder concentration: 10 nM",0.0197 ± 0.0013
same,peptide microarray binding signal,"[2]; peptide modifications: H3R26me2a H3K27ac, binder concentration: 100 nM",0.0246 ± 0.0016
same,peptide microarray binding signal,[3]; [21],0.00936 ± 0.0018
same,peptide microarray binding signal,[3]; [22],0.0107 ± 0.00049
same,peptide microarray binding signal,[4]; [21],0.00763 ± 0.0006
same,peptide microarray binding signal,[4]; [22],0.00565 ± 0.00056
LATKAARKSAPAT [H3 20-32 L A T K A A Rme2a Kme S A P A T],peptide microarray binding signal,"[1]; peptide modifications: H3R26me2a H3K27me1, binder concentration: 50 nM",0.00489 ± 1.8e-05
same,peptide microarray binding signal,"[1]; peptide modifications: H3R26me2a H3K27me1, binder concentration: 500 nM",0.00571 ± 0.00016
same,peptide microarray binding signal,"[2]; peptide modifications: H3R26me2a H3K27me1, binder concentration: 10 nM",0.0113
same,peptide microarray binding signal,"[2]; peptide modifications: H3R26me2a H3K27me1, binder concentration: 100 nM",0.0169 ± 0.00094
same,peptide microarray binding signal,[3]; [23],0.00704 ± 0.00042
same,peptide microarray binding signal,[3]; [24],0.00879 ± 0.00091
same,peptide microarray binding signal,[4]; [23],0.00356 ± 0.00021
same,peptide microarray binding signal,[4]; [24],0.00236 ± 3.7e-05
